Hit rate of the full screen: of about 380,000 compounds, about 1,300 (0.34%) were called active. This excerpt belongs to a sample that is enriched for actives. Values without a mark were called inactive.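 How the source made its calls: active means drop in luminescence signal, shown as inhibition above about 50% in the replicate tests (limit read from the data, passing the limit was not always enough); inconclusive means probably only some replicates passing the limit; inactive means the rest.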
Each compound was assayed on Drosophila bursicon receptor LGR2 (rickets) (assay: inhibitors of bursicon-induced LGR2 CRE-luciferase signal, primary screen, cell-based, HEK293, CRE-luciferase reporter, bursicon stimulation (AID 720647;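 further: agonist challenge used bursicon conditioned medium at about half maximal strength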)). Conditions: bursicon-stimulated, 4 h, at 9.99 µM, hits give high values.

SMILES | inhibition
COc1cccc(-c2nc3ccc(N4CCN(C)CC4)cc3[nH]2)c1 | 88.7% (active)
COc1ccc2c(c1)[C@@]13CCCCC1[C@@H](C2)NCC3 (stereo not given in full) | 15.4%
O=C(Cc1ccccn1)N1CCCCN2[C@@H](CO)[C@@H](c3ccc(C#Cc4ccccc4)cc3)[C@@H]2C1 | -13.4%
O=C(Cc1ccccc1)N1CCCCN2[C@H](CO)[C@H](c3ccc(C#Cc4ccccc4)cc3)[C@H]2C1 | 0.501%
CCC(C)(O)C(=O)OC1C(=O)OC2CC3C(C)=CC(=O)C(O)C3(C)C3C4(O)OCC23C1C(C)C4O (stereo not given) | 101% (active)
COc1cccc(-c2ccc([C@H]3[C@H]4CN(C(=O)Cc5ccncc5)CCCCN4[C@H]3CO)cc2)c1 | -6.52%
O=S(=O)(c1ccccc1)N1CCC2CCNC2C1 (stereo not given) | 8.51%
COC(=O)[C@H]1[C@H](CO)[C@H]2Cn3c(cccc3=O)[C@H]2N1CC1CC1 | 26.9%
CS(=O)(=O)N1CCC2CCNC2C1 (stereo not given) | -1.04%
C/C=C/c1ccc(C2[C@@H]3CN(Cc4cncnc4)C[C@H]2N3)cc1 (stereo not given in full) | -8.19%
CCOc1ccc(-c2cc(C)[n+](CCN(CC)CC)c(-c3ccc(OCC)cc3)c2)cc1 | 60.4% (active)
COC(=O)[C@@H]1[C@@H](CO)[C@@H]2Cn3c(ccc(-c4ccc(F)cc4)c3=O)[C@H]1N2C(C)=O | -7.85%
O=C(Cc1ccncc1)N1CCCCN2[C@@H](CO)[C@H](c3ccc(C#CC4(O)CCCC4)cc3)[C@@H]2C1 | -0.939%
CCC(C)NC1(c2ccccc2)CCCCC1 (stereo not given) | -0.048%
C[C@]12CCC3C(CC[C@H]4C[C@@H](O)CC[C@]34C)C1C[C@@H](O)[C@H]2O (stereo not given in full) | 21.8%
Clc1ccc([C@@H]2CC3CCC2N3)cn1 (stereo not given in full) | 7.28%
C[C@]12CCC3C(CC[C@H]4C[C@@H](O)CC[C@]34C)C1CC[C@@H]2O (stereo not given in full) | 4.33%
O=C(Cc1ccccn1)N1CCCCN2[C@H](C1)[C@H](c1ccc(-c3ccccc3F)cc1)[C@@H]2CO | 20.2%
COC1C(O)C(C)OC(OC2CCC3(C=O)C(CCC4C3CCC3(C)C(C5=CC(=O)OC5)CCC43O)C2)C1O (stereo not given) | 83.8% (active)
CCN(CC)C(=O)[C@@H]1C=C2c3cccc4[nH]c(Br)c(c34)C[C@H]2N(C)C1 | 9.95%
C[C@]12CC[C@H](O)C[C@H]1CC[C@@H]1C2CC[C@]2(C)[C@@H](C3=CC(=O)OC3)[C@@H](O)C[C@]12O (stereo not given in full) | 75.1% (active)
COc1ccc(C#Cc2ccc([C@H]3[C@H](CO)N4CCCCN(C(=O)Cc5ccccc5)C[C@@H]34)cc2)cc1 | 10.8%
CN1CCN(c2cc(N3CCNCC3)ccc2[N+](=O)[O-])CC1 | 1.9%
COC(=O)[C@@H]1[C@@H](CO)[C@@H]2Cn3c(ccc(-c4cccc(C(=O)N(C)C)c4)c3=O)[C@H]1N2C(=O)NC(C)C | 31.6%
Cc1cc(N2CCNC[C@@H]2C)ccc1N1CC[C@H](O)C1 | -14.4%
